# Measured values as given in publication PMC5540273 (PLoS ONE, 2017).
# Legend:
# TAK1 = system: T1, TAK1
# T1 construct: gene MAP3K7
# 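Further: kd values determined as follow-up on hits from a single-replicate KINOMEscan panel screen.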
structure (smiles),measurement,setting,value
CN1C(=O)C(Nc2cc(Cl)c(O)c(Cl)c2)=C(c2ccc(Cl)cc2)C1=O [SB-404321],Kd,SRPK3,> 10 µM
CCn1c(-c2ccoc2)nc2cnccc21 [SB-733887],Kd,TAK1,> 10 µM
Cc1nnc(-c2ccc3ncn(-c4ccc(S(C)=O)cc4)c3c2)o1 (centres unmarked),Kd,TAOK1,> 10 µM
same,Kd,TAOK3,> 10 µM
COc1ccc(-c2cc3c(C)nc(N)nc3n([C@H]3CC[C@H](O)CC3)c2=O)cn1,Kd,TBK1,> 10 µM
O=C(NCCNc1ccnc(Nc2ccc(F)cc2)n1)Nc1ccc2c(c1)OCO2 [GSK1379882],Kd,TESK1,> 10 µM
Cc1cc(Nc2nc(-c3cccc(C)n3)nc3ccccc23)ccn1 [GW872411],Kd,TGFBR1,0.27 µM
COc1cc2ncn(-c3cc(OCc4ccncc4)c(C(N)=O)s3)c2cc1OC [GSK336313],Kd,TIE1,> 10 µM
CCCC(=O)Nc1n[nH]c2ncc(-c3cccc4ccccc34)cc12 [SB-642057],Kd,TLK2,> 10 µM
O=C1NC(=O)C(c2ccccc2)=C1Nc1cccc(O)c1 [SB-390534],Kd,TLK2,2.4 µM
COc1cc(OC)cc(-c2cc3cnc(N)nc3nc2NC(=O)NC(C)(C)C)c1,Kd,TNK2,> 10 µM
